Potency data for 40 molecules are collected here from PubChem BioAssay (NCATS).

Inconclusive results are not listed. Entries that show only a call come without a potency. Activity calls are given as the source filed them. Calls come from the whole dose curve; as a rule, active = well fitted activation curve with a large enough effect in the signal ratio; inconclusive = small, poorly fitted or top-dose-only effect, or effect the other way, or a change in a side signal; inactive = flat fitted curve, though single readings scatter; the % refers to the signal ratio.

The nature of the assay: qHTS assay to identify small molecules that stimulate interleukin-8 (IL-8) secretion (AID 651758). The settings on record: HTRF ratio (665/615); series mostly up to 92.2 µM. An excerpt: National Center for Advancing Translational Sciences [NCATS]
NIH Chemical Genomics Center [NCGC]
National Institutes of Environmental Health Sciences [NIEHS]
National Toxicology Program [NTP]
Interleukin-8 is a 8 kDa chemokine produced by macrophages and other cells like epithelial cells that is often associated with inflammation. Interleukin-8 secretion is a key parameter in localized inflammation. There is a growing concern for some of environmental chemicals which may contribute the increasing the incidence of inflammation. A homogeneous IL-8 assay using Time Resolved fluorescence (HTRF) technology based on Time Resolved Fluorescent Resonance Energy Transfer (TR-FRET) allows to measure IL-8 secreted from the cells in a 1536-well plate format.
THP-1 cells were dispensed at 2000 cells/5ul/well in 1536-well white solid plates. After addition of 23 nl of compound, positive controls and DMSO only, the assay plates were incubated at 37 C for 16 hrs, followed by addition of 5 uL of mixture of cryptate labeled and XL665 labeled anti-IL-8 antibodies. After the assay plates were incubated at room temperature for 1-3 hrs, the plates were measured by an EnVision plate reader.
Background: In qHTS, concentration-response curves come from the screen itself.
In the case of `CCCCCCCCC`, the Potency entry is “inactive”.

Turning to `CC(=O)c1ccccn1`, the Potency entry is “inactive”. In the case of `CCC(C)O` (stereo not given), the Potency result was “inactive”. As to `CCCOCC(C)OCC(C)O` (stereo not given), the Potency result was “inactive”. For `Nc1cc(S(=O)(=O)O)ccc1O`, the Potency result is “inactive”. Next, `c1ccc(Oc2ccccc2)cc1`: “inactive”; `CC/C(C)=N/O`: “inactive”; `CCCCC=O`: “inactive”. Next, `NC(=O)/N=N/C(N)=O`: “inactive”; `CC(C)Cc1nccs1`: “inactive”. Under `O=C(O)c1cc(Cl)cc(Cl)c1` stands “inactive”; under `O=[N+]([O-])c1cccc(C(F)(F)F)c1`, “inactive”.

`c1ccc2c(c1)Oc1ccccc1S2`: the Potency entry was “inactive”. Next, `CCCCC(CC)CO` (stereo not given): “inactive”; `Cc1ccccc1C=O`: “inactive”; `O=C(O)c1ccc(C(=O)O)cc1`: “inactive”. Regarding `C[C@@H]1CC2(OC3C[C@@]4(C)C5=CC[C@H]6C(C)(C)C(O[C@@H]7OC[C@@H](O)[C@H](O)[C@H]7O)CC[C@@]67C[C@@]57CC[C@]4(C)C31)OC(O)C1(C)OC21` (stereo not given in full), the Potency entry is “inactive”. On to `Cc1cccc(C)c1[N+](=O)[O-]`, for which the Potency entry is “inactive”. Next, `CCC(C)=O`: “inactive”; `CCOCC(=O)O`: “inactive”. For the molecule `O=C1CCCCC1`, the Potency entry was “inactive”. For `CC=O`, the Potency result was “inactive”. Consider `Cc1cccc(C(=O)O)c1[N+](=O)[O-]`, for which the Potency entry was “inactive”. Regarding `CC(C)(c1cc(Br)c(OCC(Br)CBr)c(Br)c1)c1cc(Br)c(OCC(Br)CBr)c(Br)c1` (stereo not given), the Potency result was “inactive”. As for `O=C(O)/C=C/C(=O)O`, the Potency entry is “inactive”. For `O=C(O)c1ccccc1C(=O)O`, the Potency entry was “inactive”. Next, `C=Cc1ccccn1`: “inactive”; `CCOc1ccccc1N`: “inactive”; `O=[N+]([O-])c1ccc2nc[nH]c2c1`: “inactive”.

On to `CCC(C)(C)C`, for which the Potency result is “inactive”. As for `O=Cc1cccc(Br)c1`, the Potency result was “inactive”. For the molecule `C1CCCC1`, the Potency entry is “inactive”. Consider `Oc1c(Cl)ccc(Cl)c1Cl`, for which the Potency result is “inactive”.

For `CCOC(C)(C)C`, the Potency entry was “inactive”. Turning to `O=C(Cl)c1cccc([N+](=O)[O-])c1`, the Potency entry is “inactive”. In the case of `C=C(C)C(=O)OCC(C)O` (stereo not given), the Potency entry is “inactive”.

Consider `CO[Si](CCCNCCC[Si](OC)(OC)OC)(OC)OC`, for which the Potency result is “inactive”.

On to `CC(=O)Nc1ccccc1C`, for which the Potency result was “inactive”. Consider `Cc1cc(C)c(N)cc1C`, for which the Potency entry is “inactive”.

On to `NC(=O)CCCCC(N)=O`, for which the Potency result was “inactive”.
